# Screening data deposited in PubChem by National Center for Advancing Translational Sciences (NCATS).
# TbPYK inhibitor: T. brucei pyruvate kinase inhibition. Q57TT1. TbPYK enzyme, Kinase-Glo Plus ATP luminescence, 45 min. Potency, µM (titrated, usually from 76.8 µM), inactives show top-dose activity, negative = inhibition, hits mostly inhibitors. 0.12% of 410,000 active; further: potency means the concentration at half of the fitted maximal effect; on the % scale 0 is the no-effect control and ±100 the full control effect; nearly all actives have a fitted effect of over 50% in size
#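 Readout: single end-point luminescence (Kinase-Glo Plus, 10 min). Reaction conditions were TbPYK/substrate plus 130 uM ADP, 45 min at RT, pH 7.2 TEA buffer. No-enzyme wells served as controls, and data were normalized before concentration-response fitting.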
# RE007 growth inh: less growth of the S. pombe RE007 Vpr strain | S. pombe RE007 Vpr strain, BacTiter-Glo ATP luminescence, 24 h | Potency, µM (highest dose often 92.2 µM), for inactives: at the highest dose activity change, negative = less growth, hits mostly inhibitors | 0.21% of 360,000 active | AID 651644; active means well fitted falling curve with a large enough effect; inconclusive means small, poorly fitted or top-dose-only effect; inactive means no such curve, though single readings can be large or run the other way; further: potency means the concentration at half of the fitted maximal effect; on the % scale 0 is the no-effect control and ±100 the full control effect; nearly all actives have a fitted effect of over 50% in size
#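 Fission yeast RE007 carrying one integrated HIV-1 vpr copy, seeded at OD 0.01 in PMG+AL medium with 23 nL pinned compound. Grown 24 h at 30 degrees; viability read by BacTiter-Glo luminescence after 5 min.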
# CHX counter: affects cycloheximide protein synthesis inhibition readout, counter-screen; AID 2314; cell reporter, cycloheximide protein synthesis inhibition counterscreen; 12% of 300,000 active; max response, %; in the data active means max response mostly above about 13%, no sharp cut-off; inactive means mostly below about 14%; further: read at 38.3 µM for the half of the compounds with a filed dose; 0% is about no effect
# Shiga inhibitor: blocks Shiga toxin action in Vero cells; Vero cells, Shiga toxin protein synthesis inhibition reporter; inhibition, % at 38.7 µM; 9.2% of 290,000 active; AID 2315; in the data active means inhibition mostly above about 28%, no sharp cut-off; inactive means mostly below about 43%; further: 0% is about no effect
# Giardia FBPA inh: Giardia lamblia aldolase inhibition; A8B2U2; purified Giardia FBPA; Potency, µM (doses to about 59.6 µM), for the others: top-dose activity, negative = inhibition, usual class: inhibitors; 0.71% of 290,000 active; AID 2451; further: potency means the concentration at half of the fitted maximal effect; on the % scale 0 is the no-effect control and ±100 the full control effect; nearly all actives have a fitted effect of over 55% in size
#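 Giardia FBPA (40 nM reagent) was preincubated 10 min at RT with compound (up to 57.5 uM final), then substrate plus GAPDH/TPI/NAD/arsenate coupling system with diaphorase/resazurin was added; resorufin fluorescence (525/598 nm) was read after 20 min.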
# LmPK inh: inhibitors of Leishmania mexicana pyruvate kinase. purified LmPK, Kinase-Glo ATP luminescence, 1 h. AID 1721. Potency, µM (top dose mostly 57.5 µM), for inactives: at the top dose activity change, negative = inhibition, usual class: inhibitors. 0.37% of 290,000 active. Q27686; further: potency means the concentration at half of the fitted maximal effect; on the % scale 0 is the no-effect control and ±100 the full control effect
# Target sequence (Q27686 whole entry, looked up): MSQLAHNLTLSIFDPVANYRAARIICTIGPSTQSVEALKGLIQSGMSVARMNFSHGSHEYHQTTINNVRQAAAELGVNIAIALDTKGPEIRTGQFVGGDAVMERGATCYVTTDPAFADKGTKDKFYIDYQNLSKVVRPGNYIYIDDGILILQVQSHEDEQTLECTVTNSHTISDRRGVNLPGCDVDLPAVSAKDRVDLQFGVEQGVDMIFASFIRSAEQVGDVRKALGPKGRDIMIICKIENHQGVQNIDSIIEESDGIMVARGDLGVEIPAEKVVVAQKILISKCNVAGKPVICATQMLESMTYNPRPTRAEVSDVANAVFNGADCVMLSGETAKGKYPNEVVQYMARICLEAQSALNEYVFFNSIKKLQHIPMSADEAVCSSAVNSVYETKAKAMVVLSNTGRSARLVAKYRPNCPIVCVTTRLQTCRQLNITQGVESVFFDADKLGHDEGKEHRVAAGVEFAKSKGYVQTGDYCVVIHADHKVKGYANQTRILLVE
#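 ATP generated from ADP (0.1 mM) and PEP (0.5 mM) by 0.1 nM LmPK over 1 h at room temperature (pH 7.2 imidazole buffer) was detected by coupled luciferase luminescence. Values were normalized to uninhibited and no-enzyme wells.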
# * marks the source's active call; other numbers are inactive results; ? = inconclusive; / = no result shown; + = active, no number; ! = not active in a repeat; [ ] = dose if it differs, or a comment. The full list was thinned out, with hits kept by preference. Unless noted, the call rests on the fitted dose curve; in most records, active means well fitted curve in the direction sought with a large enough effect; inconclusive means small, poorly fitted or top-dose-only effect, or another doubt; inactive means no such curve, though single readings can be large; an effect the other way counts as inactive or inconclusive.
SMILES,TbPYK inhibitor,RE007 growth inh,CHX counter,Shiga inhibitor,Giardia FBPA inh,LmPK inh
CC(C)=C(C#N)c1nc2ccccc2s1,0%,-11%,17,-2,12%,0%
Cc1cccc(CCN=c2c([N+](=O)[O-])nn(-c3ccccc3)n2O)c1,-4%,9%,12,12,-10%,1%[11.5 µM]
CNc1ccccc1C(=O)OC(C)C(=O)Nc1ccc(Cl)cn1 (stereo not drawn),1%,-14%,7,14,-2%,3%
Cc1ccc(C)c(C(=O)Nc2nc3ccccc3[nH]2)c1,3%,0%,24,61*,-10%,3%
COc1ccc(-c2cc(C(=O)NN)n(-c3ccccc3)n2)cc1,-15%,2%,25*,78*,5%,1%
O=C1c2cccc3cccc(c23)C(=O)N1CCCc1n[nH]c(=S)n1-c1ccccc1,7.1µM*,1%,-3,-3,7%,-5%
CCOC(=O)c1c(/N=C/N(C)C)sc2c1CCC2,-13%,/,-1,-7,-15%,1%
O=C(CNC(=O)c1ccccc1)OC1CCCCC1,8%,23%,35*,56*,6%,-9%
CCOc1ccccc1OCCCOc1ccc(C)cc1Br,-2%,0%,41*,70*,-1%,-3%
Cc1ccc(S(=O)(=O)N2CCOCC2)cc1NC(=O)COC(=O)CCc1c[nH]c2ccccc12,-8%,19%,/,/,/,/
O=C(c1cc(COc2ccc3ncccc3c2)on1)N1CCC[C@H]1CO,-4%,-14%,34*,56*,4%,-1%
Cc1cc(N2CCOCC2)nc(-c2ccccc2O)n1,-2%,-24%,9,-6,1%,1%
c1ccc(-c2csc(Nc3ccc4c(c3)OCO4)n2)cc1,-1%,-14%,/,/,/,/
COc1ccc(N2Cc3ccccc3C2)cc1Cl,-1%,-17%,22*,87*,-12%,-11%
Cc1ccc(C(=O)Nc2ccc3ccccc3c2)cc1,-11%,-16%,-3,-5,-5%,0%
CCOC(=O)c1sc(=S)n(-c2ccc3c(c2)OCO3)c1N,-26%,-5%,30*,30,-17%,1%
O=C(Nc1nnc(C2=COCCO2)o1)c1ccc(Cl)cc1,-2%,?,1,-10,20%,2%
CCc1ccc(N(C)S(=O)(=O)c2ccc3[nH]cc(C(=O)NCC4CCCO4)c(=O)c3c2)cc1 (stereo not drawn),3%,/,/,/,/,/
Cc1[nH]n(-c2ccccc2)c(=O)c1N=Nc1cccc(C(=O)O)c1,-8%,-30%,42*,/,?,-1%
COc1ccc(OC)c(C(=O)CSc2nnnn2C)c1,-10%,2%,4,18,-6%,0%
COc1cc(CNc2ncn[nH]2)ccc1OCc1cccc(C)c1,-2%,3%,48*,70*,-4%,-1%
COc1cc(/C=N/NC(=S)Nc2cccc(S(=O)(=O)N(C)C)c2)ccc1O,-4%,5%,30*,49*,6%,3%
Cn1c(N)c(C(=O)COC(=O)c2ccccn2)c(=O)n(C)c1=O,1%,2%,-2,-20,-14%,-1%
Clc1ccccc1-c1csc(Nc2cccnc2)n1,2%,3%,26*,53*,-3%,0%
COc1cc(CNCc2cccs2)ccc1OCc1ccccc1,0%,-2%,26*,7,-3%,1%
SMILES,TbPYK inhibitor,RE007 growth inh,CHX counter,Shiga inhibitor,Giardia FBPA inh,LmPK inh
CN(C)/C=C1\N=C(c2ccc3c(c2)OCO3)OC1=O,2%,-1%,27*,64*,-1%,-5%
CN1CCN(c2nc(-c3ccccc3C(F)(F)F)nc3ccccc23)CC1,/,/,/,/,-4%,/
O=C(Nc1nc2nc(-c3ccccc3)cc(-c3ccccc3)n2n1)c1ccco1,-2%,8%,9,-5,7%,-1%
O=C(Nc1ccccc1)N1CC=C(c2ccc(F)cc2)CC1,-2%,-18%,52*,95*,?,2%
Cc1cc(C(=O)CSc2nnc(-c3ccccc3F)o2)c(C)n1Cc1cccs1,2%,-4%,19*,32,0%,0%
O=C(Nc1nc2c(s1)CCCC2)c1ccc2ncsc2c1,-29%,-16%,41*,67*,-12%,-1%
Nc1ncc(S(=O)(=O)NCc2ccc(Cl)cc2)cn1,-2%,/,/,/,/,/
O=C(NCCC1=CCCCC1)c1ccc(Cl)c(S(=O)(=O)N2CCCCC2)c1,5%,2%,30,50,0%,-7%
O=C(Nc1cccc(Cn2cccn2)c1)c1cc2c(s1)CCCC2,-6%,-11%,77*,143*,-24%,-15%
COc1cccc(-c2cc(C(=O)NCC3CCCO3)on2)c1 (stereo not drawn),3%,-11%,36*,48*,/,-7%
CNC(=S)N/N=C/c1ccc(N(C)C)cc1,-8%,10%,54*,77*,2%,-9%
CCc1cc(CNC(=O)CCc2nnc(Cc3cccc(C)c3)o2)on1,-2%,5%,8,71*,1%,-2%
Cc1c(NC(=O)c2ccccc2NS(=O)(=O)c2ccc(Br)cc2)c(=O)n(-c2ccccc2)n1C,0%,-3%,5,-7,7%[12.9 µM],9%
Cc1nc(SCc2nc3ccc(C(=O)c4ccccc4)cc3[nH]2)c2oc3ccccc3c2n1,1%,/,/,/,/,/
CCCOC(=O)c1cccc(NC(=O)c2cccnc2)c1,-7%,-3%,-2,-10,0%,12%
Cn1c(CNC(=O)C(Cc2ccccc2)NC(=O)c2ccccc2F)cc(=O)n(C)c1=O (stereo not drawn),0%,8%,-5,1,6%,0%
Clc1ccc2nc(CSc3nc4ccccc4o3)cn2c1,2%,-4%,37*,129*,-3%,-1%
O=C(CN1C(=O)COc2ccc(S(=O)(=O)N3CCCCCC3)cc21)N1CCN(c2ccc(Cl)cc2)CC1,-1%,/,/,/,/,/
Cc1cccc(NC2=NCC(=O)N2Cc2cccs2)c1,-2%,25%,8,-3,-8%,-4%
COc1ccc(/C=N/NC(=O)c2cccc(NC(=O)c3ccc(Cl)cc3)c2)c(OC)c1,-11%,-1%,12,31*,10%,3%
O=C(CNC(=O)c1ccc2ccccc2c1)NCc1ccccc1F,-1%,1%,-3,-18,/,-10%
Cc1ccccc1-c1nnn(Cc2ccc(F)cc2Cl)n1,-5%,3%,18,24*,0%,-1%
Cc1cc(C=C2C(=O)NC(=S)NC2=O)c(C)n1C1CCCC1,-26%,-12%,43*,71*,-8%,-11%
COC(=O)c1sccc1NC(=O)c1cccc(OC)c1,-15%,-10%,1,12,-2%,1%
CCCCN(CCCC)S(=O)(=O)c1ccc(C(=O)Nc2nnc(COC)o2)cc1,-5%,-9%,-2,12,15%,1%
ClN=C1C=CC=CC1=NCl,-8%,5%,/,/,/,/
O=C(/C=C/c1cccc(Cl)c1)Nc1ccncc1,8%,1%,38*,53*,5%,0%
CCN1CCN(c2c(Cl)cccc2NC(=O)c2cc3ccccc3o2)CC1,0%,-5%,/,/,/,/
